Screening data from PubChem.
Shown are actives, neighbours in structure and some others; about 0.45% of the full set was active somewhere.
FadD28 binding – inhibitors of FadD28 bisubstrate probe binding, primary screen, biochemical, fluorescence polarization, single point; Mycobacterium tuberculosis FadD28 fatty-acid-AMP ligase; actives 0.22% (n = 360,000); inhibition, % at 12.5 µM; in the data active means inhibition above about 8.5%, passing the limit was not always enough
Y pestis TopoI – Yersinia pestis topoisomerase I inhibitors, primary screen, biochemical, cleavage product accumulation, plate reader, single point; actives 0.064% (n = 360,000); AID 504884, 2011; Y. pestis Topo-I cleavage product accumulation; activity, % at 10 µM; DNA topoisomerase I (Yersinia pestis CO92); in the data active means activity above about 50%, passing the limit was not always enough
BioA inh-1 – M. tuberculosis BioA enzyme inhibitors, primary screen, biochemical, plate reader, single point, HTS | 7,8-diaminopelargonic acid synthase BioA (Mycobacterium tuberculosis) | inhibition, % at 9.99 µM | actives 0.096% (n = 360,000) | purified M. tuberculosis BioA enzyme; in the data active means inhibition above about 40%
TcdB inh – TcdB glycohydrolase inhibitors, primary screen, biochemical, single point, plate reader; Toxin B (Clostridioides difficile), P18177; TcdB glycohydrolase enzymatic assay; inhibition, % at 9.99 µM; actives 0.24% (n = 350,000); in the data active means inhibition above about 10%
BioA inh-2 – Mtb BioA enzyme inhibitors, dose response, biochemical, plate reader, cherry-pick samples, set 03; purified BioA enzyme; max activity, %; 310 tested, under 10 active; shares compounds with BioA inh-1;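 further: top concentration of the dilution series was 10 µM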
Target sequence (P9WQ81 whole entry, looked up): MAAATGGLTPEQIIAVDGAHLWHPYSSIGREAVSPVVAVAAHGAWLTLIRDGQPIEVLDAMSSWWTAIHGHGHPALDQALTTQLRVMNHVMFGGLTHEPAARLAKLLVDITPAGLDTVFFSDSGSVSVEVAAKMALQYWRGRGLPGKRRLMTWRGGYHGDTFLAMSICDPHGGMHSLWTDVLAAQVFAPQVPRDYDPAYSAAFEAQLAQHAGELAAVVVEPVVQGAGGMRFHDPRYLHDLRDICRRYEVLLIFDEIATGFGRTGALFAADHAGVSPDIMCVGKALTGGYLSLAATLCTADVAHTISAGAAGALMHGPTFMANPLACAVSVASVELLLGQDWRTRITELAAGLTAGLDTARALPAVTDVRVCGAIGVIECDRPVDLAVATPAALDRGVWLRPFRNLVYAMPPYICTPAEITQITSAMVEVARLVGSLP
HepG2 cytotox – cytotoxicity in HepG2 cells, dose response, cytotoxicity control, cell-based, plate reader, cherry-pick, two tests; shares compounds with BioA inh-1; 310 tested, under 10 active; AID 651898, 2012; max activity, %
3T3 cytotox 5 – cytotoxicity in NIH3T3 fibroblasts, dose response, cytotoxicity control, cell-based, plate reader, cherry-pick, two tests. shares compounds with BioA inh-1. activity change, negative = cytotoxicity, % at 26 µM. 310 tested, under 10 active. AID 651900, 2012
Numbers stand for hits; n = inactive; x = not tested or not shown. Unless noted, how the calls were made is not given here.

SMILES | FadD28 binding | Y pestis TopoI | BioA inh-1 | TcdB inh | BioA inh-2 | HepG2 cytotox | 3T3 cytotox 5
Cc1cccc(NC(=O)CN2C(=O)N/C(=C/c3ccc(C)o3)C2=O)c1 | n | n | n | x | x | x | x
C=C(C)n1c(=O)n(Cc2ccccc2C)c2ccccc21 | n | n | 48.2 | n | n | n | n
Cc1ccc(NCc2nnc(SCC(=O)N3CCc4ccccc43)n2C)cc1 | n | n | 46.7 | x | n | n | n
COc1ccc(C2c3c(-c4cc(Cl)c(C)cc4O)n[nH]c3C(=O)N2Cc2cccnc2)cc1OC (configuration not stated) | n | n | 55.9 | x | n | n | n
C[C@H](CO)N1C[C@H](C)[C@H](CN(C)Cc2ccc(C(F)(F)F)cc2)Oc2ccc(NC(=O)NC3CCCCC3)cc2C1=O | x | x | n | n | x | x | x
Cc1noc(NS(=O)(=O)c2ccc(NC(=O)C(Cl)(Cl)Cl)cc2)c1C | n | n | n | n | x | x | x
CSCCC(NS(=O)(=O)c1cccs1)C(=O)NCc1ccc(C)cc1 (configuration not stated) | n | n | n | n | x | x | x
CC(=O)c1ccc(C(=O)N2CCCC(Nc3ccc(C(C)C)cc3)C2)s1 (configuration not stated) | n | n | 67.3 | n | n | n | n
O=C(CSc1nc2c(c(=O)n1-c1ccc(Cl)cc1)SCC2)N1CCOCC1 | n | n | 55.9 | n | n | n | n
CCC(CO)[n+]1c(C)cc(/C=C2\Sc3ccccc3N2Cc2ccccc2)cc1C (configuration not stated) | n | n | 52.5 | 22.3 | n | n | n
Cc1cccc(-n2c(SCC(=O)N(C)C3CCS(=O)(=O)C3)nc3ccccc3c2=O)c1C (configuration not stated) | n | n | 47.2 | n | n | n | n
O=C(COc1ccc2ccc(=O)oc2c1)N1CCN(c2ccc(F)cc2)CC1 | n | n | 54.9 | n | n | n | n
COc1ccccc1-c1cc(C(F)(F)F)nc(S(=O)(=O)CCCC(=O)O)n1 | n | n | 60.4 | x | n | n | n
CCCc1cc(=O)oc2c3c(cc(OCC(=O)NCCCn4ccnc4)c12)OC(C)(C)CC3 | n | n | 43.4 | 11.3 | n | n | n
CCN(CC)CCNC(=O)c1cn(CC)c2ccc(S(=O)(=O)N3CCc4ccccc4C3)cc2c1=O | n | n | 58.5 | n | n | n | n
CCCNC(=O)C[C@@H]1CC[C@@H]2[C@H](COc3ccc(NC(=O)C4CCCC4)cc3C(=O)N2C)O1 | x | x | n | n | x | x | x
COC(=O)c1c(C(=O)OC)c(-c2cccc(F)c2)n2c1CS(=O)C2 (configuration not stated) | n | n | 98.0 | n | n | n | n
CCOC(=O)c1cc([N+](=O)[O-])sc1NC(=O)CC | n | n | n | n | x | x | x
CC(=O)c1ccc(N2CCN(S(=O)(=O)c3c(C(=O)N4CCCC4)c(C)n(C)c3C)CC2)cc1 | n | n | 42.4 | n | n | n | n
COc1cc(/C=C/C(=O)Nc2ccc(S(=O)(=O)Nc3onc(C)c3C)cc2)cc(OC)c1OC | n | n | n | n | x | x | x
CCOC(=O)c1c(C)[n+](-c2ccc(C)cc2)c(CC)c2cc(OC)c(OC)cc12 | n | n | 77.2 | n | n | n | n
Nc1cc(C(=O)O)ccc1Nc1ccccc1 | n | n | 75.0 | x | n | n | n
COc1ccccc1CNC(c1ccccc1)c1ccccc1 | n | n | n | n | x | x | x
CNC[C@@H]1OCCCC[C@H](C)Oc2ccc(NS(C)(=O)=O)cc2C(=O)N([C@H](C)CO)C[C@@H]1C | x | x | n | n | x | x | x
CC(=O)N(C)C[C@H]1Oc2cc(-c3ccncc3)ccc2S(=O)(=O)N([C@H](C)CO)C[C@H]1C | x | x | n | n | x | x | x
O=c1[nH]c(N2CCN(Cc3ccc4c(c3)OCO4)CC2)nc2c1CCC2 | n | n | 76.0 | x | n | n | n
CCN(CC)CCCNC(=O)c1cn(CC)c2ccc(S(=O)(=O)N3CCc4ccccc4C3)cc2c1=O | n | n | x | n | x | x | x
N#C[C@H]1[C@@H](c2ccccc2)[C@@H](CO)N1C(=O)Nc1cccc(F)c1 | x | x | 76.6 | n | n | n | n
